The structures appear in SMILES notation. Records with an inconclusive call do not appear. The source made the active and inactive calls. Unless noted, calls come from the whole dose curve; as a rule, active = well fitted curve in the direction sought with a large enough effect in the repeat runs; inconclusive = weak or mixed curves; inactive = no such curve, though single readings can be large; an effect the other way counts as inactive or inconclusive.

Assay [1] is described as follows: qHTS assay to identify small molecule antagonists of the glucocorticoid receptor (GR) signaling pathway - cell viability counter screen (AID 720693). Note: nearly all actives have a fitted effect of over 55% in size. On the technique in general: Quantitative high-throughput screening tests each substance at several concentrations.
A short description of assay [2]: qHTS assay for identifying genotoxic compounds that show differential cytotoxicity against isogenic chicken DT40 cell lines with known DNA damage response pathways - Rev3 mutant cell line (AID 743014). Note: nearly all actives have a fitted effect of over 55% in size. Note: potency is the fitted concentration of half-maximal effect.
Assay [3] in a line: qHTS assay for identifying genotoxic compounds that show differential cytotoxicity against isogenic chicken DT40 cell lines with known DNA damage response pathways - Rad54/Ku70 mutant cell line (AID 743015). Note: nearly all actives have a fitted effect of over 60% in size. Note: potency is the fitted concentration of half-maximal effect.
Assay [4] in a line: qHTS assay to identify small molecule antagonists of the androgen receptor (AR) signaling pathway - cell viability counter screen (AID 743033; note: nearly all actives have a fitted effect of over 45% in size).
Assay [5] in a line: qHTS assay to identify small molecule antagonists of the androgen receptor (AR) signaling pathway using the MDA cell line - cell viability counter screen (AID 743041; note: nearly all actives have a fitted effect of over 45% in size). An outline of the steps:
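Using the breast carcinoma line MDA-kb2 AR-luc, test chemicals were co-incubated with R1881 for 16 h; CellTiter-Fluor reagent, added at 15.5 h, provided a fluorescence measure of live cells.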

The nature of assay [6]: qHTS assay to identify small molecule antagonists of the thyroid receptor (TR) signaling pathway - cell viability counter screen (AID 743064). Note: nearly all actives have a fitted effect of over 50% in size. Put shortly: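 GH3.TRE-Luc rat pituitary cells dosed after 4 hr plating, co-stimulated with T3 at 1 nM final, incubated 23.5 h at 37 C. Viability measured in the same wells by CellTiter-Fluor fluorescence after 30 min further at 37 C.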

Assay [7] in a line: qHTS assay for identifying genotoxic compounds that show differential cytotoxicity against isogenic chicken DT40 cell lines with known DNA damage response pathways - wild type cell line (AID 743012). Note: nearly all actives have a fitted effect of over 60% in size. Put shortly:
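Endpoint: CellTiter-Glo luminescence, 30 min RT. Cells: wild type DT40, 300/well. Exposure: compounds in DMSO, 40 h, 37 C/5% CO2, after ~0.5 h pre-incubation.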

Assay [8] has as its target Androgen receptor (Homo sapiens) (UniProt P10275). The experiment in a line: qHTS assay to identify small molecule antagonists of the androgen receptor (AR) signaling pathway (AID 743035; active = well fitted inhibition curve with a large enough effect in the signal ratio in the repeat runs, not every such curve was filed as active; the % refers to the signal ratio). An outline of the steps: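 R1881 agonist challenge of a HEK293 UAS-beta-lactamase AR reporter line in the presence of compound (16 h, 37C); signal taken as FRET fluorescence after 2 h with LiveBLAzer B/G substrate at room temperature.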

Assay [9] has the same target. The experiment in a line: qHTS assay to identify small molecule agonists of the androgen receptor (AR) signaling pathway (AID 743036; active = well fitted activation curve with a large enough effect in the signal ratio in the repeat runs, with a control signal flat, not every such curve was filed as active; the % refers to the signal ratio). Put shortly: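 AR-UAS-bla HEK293 cells, plated 4 h before dosing, were treated with compound for 16 h at 37C. beta-Lactamase reporter read after 2 h with LiveBLAzer B/G FRET substrate at room temperature.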
Assay [10] shares this target. The experiment in a line: qHTS assay to identify small molecule agonists of the androgen receptor (AR) signaling pathway using the MDA cell line (AID 743040; note: nearly all actives have a fitted effect of over 20% in size). An outline of the steps:
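Stable MMTV-luciferase reporter in MDA-kb2 cells; note the promoter carries GR as well as AR response elements. 16 h compound treatment, 37C, 0% CO2; ONE-Glo luminescence endpoint.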

Chain of Androgen receptor (Homo sapiens) (P10275 whole entry, looked up): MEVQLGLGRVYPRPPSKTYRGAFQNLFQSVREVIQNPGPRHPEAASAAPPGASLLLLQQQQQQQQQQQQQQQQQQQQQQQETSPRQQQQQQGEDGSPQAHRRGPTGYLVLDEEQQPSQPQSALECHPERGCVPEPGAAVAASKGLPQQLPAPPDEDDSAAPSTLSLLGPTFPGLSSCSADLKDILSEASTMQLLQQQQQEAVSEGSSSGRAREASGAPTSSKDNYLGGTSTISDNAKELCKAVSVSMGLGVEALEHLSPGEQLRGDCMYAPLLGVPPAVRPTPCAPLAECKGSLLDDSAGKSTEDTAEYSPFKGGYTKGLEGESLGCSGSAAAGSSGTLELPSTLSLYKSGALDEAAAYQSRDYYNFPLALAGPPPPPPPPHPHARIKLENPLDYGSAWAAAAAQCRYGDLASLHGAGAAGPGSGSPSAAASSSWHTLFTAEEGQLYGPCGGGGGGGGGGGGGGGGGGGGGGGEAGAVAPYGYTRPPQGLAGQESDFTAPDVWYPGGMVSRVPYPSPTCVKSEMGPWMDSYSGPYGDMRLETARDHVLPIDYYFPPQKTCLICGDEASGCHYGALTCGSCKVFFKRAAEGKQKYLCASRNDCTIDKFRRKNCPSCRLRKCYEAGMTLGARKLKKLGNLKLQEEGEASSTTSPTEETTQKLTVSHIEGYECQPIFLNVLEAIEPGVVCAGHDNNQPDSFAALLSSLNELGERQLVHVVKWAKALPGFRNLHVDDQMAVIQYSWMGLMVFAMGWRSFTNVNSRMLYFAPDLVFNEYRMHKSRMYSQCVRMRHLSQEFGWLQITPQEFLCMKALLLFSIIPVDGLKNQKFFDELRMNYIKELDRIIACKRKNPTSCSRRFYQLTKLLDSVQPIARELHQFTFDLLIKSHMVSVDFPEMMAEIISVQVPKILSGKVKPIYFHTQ

As for `C=CCON/C(CCC)=C1\C(=O)CC(C)(C)C(C(=O)OC)=C1O`, the call in assay [1], in [4] and in [5] was inactive. The Potency entry in assay [2], in assay [3] and in assay [6] was “inactive” throughout.
For the compound `CCO[Si](CC(C)C)(OCC)OCC`, the Potency result in [7], in assay [3] and in assay [6] was “inactive” throughout. Moreover, in [2], the Potency was 24.3 µM (active). Besides, the result in assay [5] was inactive.
With `CCCCCCCC(=O)N(C)C`, the compound was classed as inactive in assay [1], in assay [4] and in assay [5]. Moreover, the Potency result in assay [2], in assay [3] and in assay [6] was “inactive” each time.
For the compound `O=C1Nc2ccccc2C1=O`, the call in assay [1], in assay [4] and in [5] was inactive. For the same compound, the Potency result in [2], in assay [3] and in assay [6] was “inactive” throughout.
In the case of `CC(=O)c1ccc2ccc3ccccc3c2c1`, the compound was classed as inactive in assay [1], in [4] and in [5]. The Potency in assay [2] was 60.8 µM (active). Further, the Potency result in [6] was “inactive”.
`CCO/C=C1\N=C(c2ccccc2)OC1=O`: the call in [1], in assay [4] and in assay [5] was inactive. Besides, the Potency in assay [3] is 48.4 µM (active).
For `COC(=O)/C=C(\C)CCC=C(C)C`, the result in assay [1], in [4] and in assay [5] was inactive.
For the compound `COC(=O)C(c1ccccc1Cl)N1CCc2sccc2C1` (centres undefined), the result in assay [1], in [4] and in assay [5] was inactive.
For the compound `O=S(=O)(O)c1cc(I)c(O)c2ncccc12`, the compound was called inactive in assay [1], in [4] and in assay [5]. For the same compound, in [6], the Potency result was “inactive”.
In the case of `CCCCCCCCCCCCCCBr`, the compound was called inactive in [1], in assay [4] and in assay [5]. Also, the Potency entry in [2], in [3] and in assay [6] was “inactive” throughout.
For the compound `C=CCN(CC=C)CC=C`, the compound was called inactive in [1], in assay [4] and in [5]. Also, the Potency entry in assay [2], in [3] and in assay [6] was “inactive” throughout.
Consider `CN(C)c1ccncc1`, for which the result in assay [1], in assay [4] and in assay [5] was inactive. In assay [6], the Potency result is “inactive”.
Regarding `CCCC(=O)C(CC)Sc1ccoc1C` (centres undefined), the call in assay [1], in assay [4], in assay [8], in assay [9], in [10] and in [5] was inactive. The Potency result in assay [6] is “inactive”.
`COc1ccc2cc(CCC(C)=O)ccc2c1`: the compound was called inactive in [1], in assay [4] and in assay [5]. Moreover, the Potency entry in assay [2], in assay [3] and in [6] was “inactive” each time.
With `COc1cnc(NS(=O)(=O)c2ccc(N)cc2)nc1`, the result in assay [1], in assay [4] and in assay [5] was inactive. Besides, in [2], the Potency result is “inactive”.
Turning to `CSC(=O)c1cccc2nnsc12`, the call in assay [1], in assay [4], in assay [9], in [10] and in [5] was inactive. In assay [2], the Potency is 21.7 µM (active).
In the case of `CC1=C(O)C(=O)CO1`, the compound was called inactive in [1], in assay [4] and in assay [5]. In addition, the Potency result in assay [2], in assay [3] and in [6] was “inactive” in each case.
With `CCOC(=O)COc1ccc2c(C)c(CCN(CC)CC)c(=O)oc2c1Cl`, the compound was called inactive in [1] and in [4].
`CCCC(=O)OC`: the compound was called inactive in [1], in [4] and in assay [5]. Also, the Potency result in assay [2], in assay [3] and in assay [6] was “inactive” throughout.
With `O=S(=O)(O)CC(O)CCl` (centres undefined), the compound was called inactive in assay [1], in assay [4] and in assay [5]. For the same compound, the Potency entry in assay [2], in [3] and in assay [6] was “inactive” throughout.
Regarding `C=CC(=O)OCCOCCOCC`, the Potency result in assay [7], in assay [2], in assay [3] and in assay [6] was “inactive” in each case. Also, the compound was classed as inactive in assay [4] and in assay [5].
For the compound `CC(C)C[P+](C)(CC(C)C)CC(C)C`, the Potency entry in [7], in assay [2], in [3] and in assay [6] was “inactive” each time. The call in assay [4] and in assay [5] was inactive.
On to `COCCCOc1cc(C[C@@H](C[C@H](N)[C@@H](O)C[C@H](C(=O)NCC(C)(C)C(N)=O)C(C)C)C(C)C)ccc1OC`, for which the result in [1], in assay [4] and in assay [5] was inactive. The Potency entry in assay [2], in assay [3] and in [6] was “inactive” in each case.
`CCNC(=O)C(C)OC(=O)Nc1ccccc1` (centres undefined): the outcome in assay [1] and in assay [4] was inactive. Further, in [2], the Potency entry was “inactive”.
For `CC(C)(C)NCC(O)COc1cccc2c1CCC(=O)N2` (centres undefined), the compound was called inactive in assay [1], in [4], in [8], in assay [9], in assay [10] and in assay [5]. For the same compound, the Potency result in assay [2] and in assay [6] was “inactive” each time.
As to `Cc1cccc(N)n1`, the call in assay [1], in assay [4] and in assay [5] was inactive.
As to `CN(C)c1cc(NC(=O)CNC(C)(C)C)c(O)c2c1C[C@H]1C[C@H]3[C@H](N(C)C)C(=O)C(C(N)=O)=C(O)[C@@]3(O)C(=O)C1=C2O`, the call in [1], in [4], in assay [8], in assay [10] and in assay [5] was inactive. In assay [3], the Potency result is “inactive”.

Source of the values: PubChem BioAssay (Tox21).
